# Shown is part of a subset that was picked to be rich in hits.
# KDM5B inhibitor = KDM5B demethylase inhibition; Q9UGL1; KDM5B demethylase, FDH-coupled NADH fluorescence (FDH is formaldehyde dehydrogenase); Potency, µM (titrated, usually from 57.7 µM), actives largely listed as inhibitors; AID 1347165; actives 2.6% (n = 220,000); active means well fitted inhibition curve with a large enough effect; further: nearly all actives have a fitted effect of over 70% in size
#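 Coupled FDH/NAD⁺ fluorescence readout. KDM5BΔAP 200 nM final; compound titration, 10 min RT preincubation; substrate mix 12.5 µM H3K4me3, 25 µM 2-OG, 50 µM Fe(II), 100 µM ascorbate, 0.25 mM NAD⁺, 0.25 U/mL FDH; ΔRFU over 30 min.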
# Numbers stand for hits; - = inactive; [ ] = remark or other dose.
SMILES,KDM5B inhibitor
CCOc1ccc(C(=O)N2CCC[C@H]2c2nc(-c3ccccc3Cl)no2)cc1,-
COCCCNc1nc2c([S+](=O)([O-])c3ccc(Br)cc3)nnn2c2ccccc12,-
CCCC(C)N1CC2(CCN(C(=O)c3ccc(C(C)=O)s3)CC2)OC1=O (stereo not drawn),-
COc1ccc(-c2nc(C3CC3)nc3c2CCN([S+](=O)([O-])c2cccc(OC)c2)CC3)cc1,-
CCc1ccc(N2CC(c3noc(-c4ccccc4F)n3)CC2=O)cc1 (stereo not drawn),-
Cc1ccc2c(C(=O)N3CCN(C4CCCCC4)CC3)cc(NC(=O)C3CCC3)cc2n1,25.1µM
CCCn1nc(C(=O)NCC(=O)Nc2ccc(F)c(F)c2)c2ccccc2c1=O,-
Cc1ccc2oc(C(=O)Nc3ccc(S(=O)(=O)Nc4cc(C)nc(C)n4)cc3)cc(=O)c2c1,-
COc1ccc(Nc2ccc3ncn(-c4ccccc4)c(=O)c3n2)cn1,-
O=C(NCCc1noc(C2CC2)n1)C1(c2ccccc2)CC1,-
Cc1cn2nnc(C(=O)N3CCC(C(=O)Nc4ccc(F)c(Cl)c4)CC3)c2c(=O)[nH]1,-
COc1cccc([S+](=O)([O-])N2CCC3(CC2)C(=O)Nc2ccccc23)c1,-
Cc1ccccc1CC(=O)N1CCN(c2ncnc3nc[nH]c23)CC1,-
CCOC(=O)C1C2C=CC(C3CC23)C1C(=O)OCc1ccccc1Cl (stereo not drawn),-
CCC(C(=O)NCc1nnc2c(-c3nc(C(C)C)no3)cccn12)c1ccccc1 (stereo not drawn),13µM
COc1ccccc1C(CNC(=O)c1cccc2c(=O)c(C)c(-c3ccccc3)oc12)N(C)C (stereo not drawn),-
O=C(NC1CC1)c1ccc2nnc(-c3cccnc3)n2c1,112µM
Cc1noc(C)c1CN[C@@H]1C[C@H](CO)[C@@H](O)[C@H]1O,-
Cc1ccc2nc(-c3ccc(Cl)c(NC(=O)c4cc([N+](=O)[O-])ccc4N4CCOCC4)c3)oc2c1,-
O=C(CCc1ncc(-c2ccc(Cl)cc2)o1)N1CCC(C(=O)N2CCOCC2)CC1,-
O=C(NCCc1cccnc1)c1ccc(Cl)cc1Cl,-
O=C(O)CN1CCN(Cc2ccc(OCCc3ccccc3)cc2)CC1=O,25.1µM
CC1CCN(S(=O)(=O)N2CCC(C(=O)c3ccc4c(c3)OCCO4)CC2)CC1,-
CCN(C(=O)Cn1nc(Cc2cccnc2)c2ccccc2c1=O)c1cccc(Cl)c1,-
CCOc1ccccc1NS(=O)(=O)c1cc(-c2cnc(C)o2)ccc1C,-
SMILES,KDM5B inhibitor
CCc1n[nH]c(CC2CCN(C(=O)c3ccc(OC)c(OC)c3)CC2)n1,-
Cc1nc(C23CC4CC(CC(C4)C2)C3)c(C)o1,-
O=c1[nH]c(=O)n(CCc2ccccc2)c2nccc(-c3ccccc3Cl)c12,-
O=C1NC(=NC2CCCC2)C2(CCN(Cc3ccsc3)C2)N1c1cccnc1 (stereo not drawn),-
CNC(=O)c1cccc(-c2cnc3[nH]cc(CC(=O)NCCOC)c3c2)c1,-
O=C(Nn1cnnc1)c1ccccc1Br,-
CCn1nc(-c2ccc(C)c(S(=O)(=O)NCc3ccccc3C)c2)c2c(c1=O)CCCC2,-
Cc1cc(=O)n(CC(=O)NC(C)C)c(N2CCc3ccccc3C2)n1,-
Cn1ccc2c(C(=O)NCCc3cnc[nH]3)nc(-c3cccnc3)cc21,-
Cc1ccc(CN2CCC3(CC2)CCN(Cc2ccco2)CC3CO)s1 (stereo not drawn),-
COCCn1cnc2ccc(-c3ccc(F)c(Cl)c3)nc2c1=O,31.6µM
O=C([C@@H]1C[C@@H](O)[C@H](O)[C@@H]2NC(=S)N(c3ccc(Cl)cc3)[C@@H]21)N1CCCCC1,-
O=C(Nc1ccc(Br)cc1)N1CCc2ccccc2C1,-
Cc1cc(C(=O)NCC(F)(F)F)c2c(C3CCCNC3)noc2n1 (stereo not drawn),-
Cc1cccc2nnc(N3CCN(C(=O)CCc4ccccc4)CC3)n12,25µM
O=C(NC1CCc2nn(CC3CC3)c(=O)n2CC1)c1n[nH]c2ccccc12 (stereo not drawn),28.2µM
Cc1ccc(-c2ccc3nnc(C)n3n2)cc1S(=O)(=O)Nc1cccc(Cl)c1,-
COc1ccc2[nH]c3c(c2c1)CCNC31CCN(C(=O)C(C)(C)C)CC1,25.1µM
O=C(c1ccco1)N1CCN(C2CCC3(CCNCC3)CC2)CC1,-
Cc1ccc(-c2ccnc3cc(C)nn23)cc1,-
Cc1cc(C(=O)N[C@@H]2CN(Cc3cccnc3)C[C@H]2CN(C)C)n(C)n1,-
COc1ccc(F)cc1-c1ccc(C(=O)O)cc1,100µM
C=CCNC(=O)NC(=O)Cn1ccnc1,-
CCCCN(Cc1ccc(S(=O)(=O)NC)cc1)Cc1ccco1,-
COC(=O)CNC(=O)c1ccc(C)cc1,-
SMILES,KDM5B inhibitor
O=C1CCCCC(CNC(=O)c2ccccc2F)N1 (stereo not drawn),-
Cc1ccc(-c2cn3c(n2)CO[C@@H](CNC(=O)CCC(=O)O)C3)cc1,-
CCOC(=O)c1nnn2c1nc(N1CCOCC1)c1ccccc12,-
O=C(CC1CC1)N1CC(F)(F)C[C@H]1c1nc(-c2ccncc2)no1,-
CN(C)CC(=O)N1Cc2ccccc2CC2(CCN(Cc3ccccc3)C2)C1 (stereo not drawn),-
Cc1noc(C)c1CN1CCNc2cc(Nc3ccccc3)ncc2C1,-
CC(C)(C)CC(=O)N1CC[C@H]2CC(=O)N(Cc3cccnc3)CC[C@H]2C1,-
COCCc1noc(CC2CCOC3(CCN(C(=O)CCC4CCCC4)CC3)C2)n1 (stereo not drawn),-
CC(=O)c1cccc(NC(=O)Nc2ccc(Cl)cc2C(F)(F)F)c1,-
CC1(C(=O)N2CCOCC2)CN(Cc2ccccc2)Cc2ccc(Nc3ccccc3)nc21 (stereo not drawn),28.2µM
COc1ccc(C(O)Cn2ccn3nc(-c4ccc(C(C)C)cc4)cc3c2=O)cc1 (stereo not drawn),-
CC(=O)N1CCN(Cc2nc(-c3cccs3)oc2C)CC1,-
Brc1ccc(-c2ccnc3nc(-c4cccs4)nn23)cc1,7.9µM
O=C(NC1CC1)c1nc(-c2ccc(F)cc2)c2ccccn12,32µM
CN1C[C@@H](NC(=O)CC(C)(C)CC(=O)O)C[C@H]1c1nc(-c2ccccc2)no1,-
Cc1ccc2nc(CO[C@H]3CN(Cc4cn(C)c5ccccc45)C[C@H]3F)[nH]c2c1,-
COc1cccc(CN2CCOC[C@H](Oc3cccnc3)C2)c1,-
Cc1ccc(C)c(Sc2ccc(NC(=O)c3ccc(C)c(C)c3)cc2)c1,-
Cc1ccc(CNC(=O)c2cn(C)c3ccc(S(=O)(=O)N4CCOCC4)cc3c2=O)cc1,-[11.5 µM]
Cc1c(CC(=O)NCCCn2ccnc2)c(=O)oc2cc(O)ccc12,-
Cc1c(-c2ccccc2F)[nH]c2ccc(CNC(=O)CC3CCC(=O)N3)cc12 (stereo not drawn),31.6µM
CCOc1ccc(-c2cc(C(=O)O)c3ccccc3n2)cc1OCC,-
Cc1ccc(N2CC(C(=O)NCc3ccco3)CC2=O)cc1Cl (stereo not drawn),-
COc1cccc(-c2noc(-c3ccc(N4CCCC(CO)C4)nc3)n2)c1OC (stereo not drawn),31.6µM
Cc1cn2nc(C(=O)Nc3ccc(F)cc3)cc2c(N(C)Cc2ccccc2)n1,25µM
SMILES,KDM5B inhibitor
CS(=O)(=O)Nc1ccccc1CNC(=O)CC1CCCCC1,-
Cc1nc(-c2c3n(c(=O)n(CC(=O)Nc4cccc(F)c4)c2=O)CCCC3)no1,-
CNC(=O)[C@@H]1CN(C(=O)c2ccc3cc[nH]c3c2)C[C@H]1C1CCN(C)CC1,20µM
CCOc1cccc(CNC(=O)c2c(OC)cc(=O)n3c2CCCC3)c1,-
Cc1cc(C)n2nc(CC(=O)NCc3cc(-c4ccco4)on3)nc2n1,-
Cc1ccc(C#N)c(NCc2cccnc2Oc2cccc(C(F)(F)F)c2)n1,25.1µM
O=C1CC(c2ccccc2)N(Cc2ccccn2)CCCCCN1 (stereo not drawn),-
COc1ccc(-c2cn(C)c(=O)n3cc(COc4ccccc4)nc23)c(C)c1,-
CCC(=O)c1cc2c(cc1NC(=O)c1ccco1)OCCO2,-

# Screens deposited in PubChem BioAssay by National Center for Advancing Translational Sciences (NCATS).
